# Target: APOBEC3A
# Assay: pooled miR-30 sensor sort-seq; sequence = guide strand
# Conditions: shRNA
# Also: reference of the scale not given here.
row,Sequence,sensor-assay potency score (higher = more potent)
1,TACATTGAAAATTATTCTGAGA,-1.07
2,TTCGTAGCACAGGTAGGTCTTA,-0.473
3,TAAAAATCTACTTGATCGGGAG,0.575
4,TGGTCCATCTTGACCGAGGTGC,-0.749
5,TGCTGGTCCATCTTGACCGAGG,-1.28
6,AATCTTACTATTGTGTACTTGG,0.0307
7,TTAGTCTAGATATGAAGCCAAA,-1.73
8,TTAAATTCATCGTAGGTCATGA,0.00462
9,TATTCTGAGAATATTGAGCATA,-1.17
10,TTGATCGGGAGCATACTGCTTT,0.642

# From the OligoGym collection
